Consider 40 compounds from PubChem BioAssay (NCI).

Several values for one entry are separate records, joined by “and”; a condition that tells them apart may be missing. Identical values can stand only once. The panel holds about 79,000 compounds, 15% with a hit somewhere; the sample as a whole holds those more often. Activity calls are given as the source filed them. Rule as the data show it: active = growth inhibition above about 70%; inactive = the rest.

The nature of the first assay: NCI Yeast Anticancer Drug Screen. Data for the bub3 strain (AID 167). The conditions noted are these: S. cerevisiae bub3 mutant strain, at 50.0 µM, hits give high values. The essentials: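 Yeast carrying a defined mutation is treated with each compound, and growth is compared with that of vehicle-exposed cells to give inhibition.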
Consider `O=C(Cc1ccccc1)Oc1ccc2c(-c3ccccc3)c(C(=O)Nc3ccc(Cl)cc3)c(=O)oc2c1`, for which the growth inhibition was -23.4% (inactive).
Same read-out and setting: to `Cc1ccc(CCl)c(C)c1` belongs 5.45% (inactive); to `COC1C(=[N+]=[N-])C(=O)NC(=O)N1C` (stereo not given), 20.3% (inactive); to `O=C(O)CC(=O)O.[Ti].[c-]1[c-][c-][cH-][c-]1.[c-]1[c-][c-][cH-][c-]1`, 0.2% (inactive).
The same measure, in the same setting: to `CCOc1ccc(Nc2nc(=O)[nH]c3ccccc23)cc1CN(CCCl)CCCl` belongs 1.3% (inactive).
The same measure, in the same setting: the figure for `CCC[C@H]1CCCCN1` is -13% (inactive).
Consider `CN(C)CCNC(=O)c1cccc(COC(=O)Nc2ccc(N(CCCl)CCCl)cc2)c1[N+](=O)[O-]`, for which the growth inhibition was -3.65% (inactive).
Still for that read-out and setting: to `CCOC(=O)/C=C1\Nc2ccccc2C(c2ccccc2)=NC1OC(C)=O` (stereo not given) belongs -13.7% (inactive).
On the same count and under the same terms, to `O=C1NC(=O)C(CC(C(=O)C(=O)Nc2ccccc2Cl)C(=O)c2ccc3ccccc3c2)C(=O)N1` (stereo not given) belongs 2.4% (inactive).
`NC(=O)OCCc1c2ccccc2nc2ccccc12`: the growth inhibition is 8.15% (inactive) and 34.1% (inactive).
On to `CNC(=O)Oc1ccc2c(C)cc(=O)oc2c1`, for which the growth inhibition is 17.2% (inactive).
Still for that read-out and setting: the figure for `COc1cc2c(c(OC)c1OC)-c1ccc(O)cc1C(NC(C)=O)CC2` (stereo not given) is 0.65% (inactive).
On to `CC(CN1CCCCCC1)C(C#N)(c1ccccc1)c1ccccc1` (stereo not given), for which the growth inhibition was 46% (inactive).
In the case of `O=C1C=CC(=O)c2c(O)cccc21`, the growth inhibition was 41.3% (inactive).
Turning to `CC(=O)C1C(c2ccccc2)C2(C)OC(=O)C(C#N)C12C` (stereo not given), the growth inhibition is 21.8% (inactive).
For the compound `O=C(O)c1ccccc1.O=C(O)c1ccccc1.O=C(O)c1ccccc1.O=C(O)c1ccccc1.[Cu].[Cu]`, the growth inhibition was 1.85% (inactive).
Take `NC(CCOCCP(=O)(O)O)C(=O)O` (stereo not given): the growth inhibition is -15.3% (inactive).
On the same count and under the same terms, to `C=C(C)C1C2CC3(C)C4(CO4)C4OC4C3(O)C1C(=O)O2` (stereo not given) belongs 5.35% (inactive); to `COc1ccc(CCN(C)Cc2cccc(OC)c2OC)cc1OC`, -16.1% (inactive); to `O=C(Nc1cccc(Cl)c1)OCC(Cl)(Cl)Cl`, 99.3% (active).
Same read-out and setting: to `CCCCC(CC)COP(OCC(CC)CCCC)OCC(CC)CCCC.[Cl][Sn][Cl]` (stereo not given) belongs -6.2% (inactive); to `CC1=C[C@H]2[C@@]3(O)[C@H](C)C[C@]4(OC(=O)C(C)C)[C@H]([C@@H]3C=C(CO)C[C@]2(O)C1=O)C4(C)C`, 20.8% (inactive).
On the same count and under the same terms, the figure for `CCN(CCCl)CCCCCNc1c2ccccc2nc2ccc(OC)cc12` is 78.8% (active); for `CC12CCC3C(CCC4(O)C=CCCC34C=O)C1(O)CC(O)C2c1ccc(=O)oc1` (stereo not given) it is -53.9% (inactive).
Consider `CN(C)CCNC(=O)c1cc(COC(=O)N(CCCl)CCCl)ccc1[N+](=O)[O-]`, for which the growth inhibition was 35.8% (inactive).
Turning to `COc1ccc2c3c1OC1C(C)(O)C(O)CC4C(C2)N(C)CCC341` (stereo not given), the growth inhibition is 4.4% (inactive).
In the case of `O=P(c1ccccc1)(c1ccccc1)c1ccccc1.O=P(c1ccccc1)(c1ccccc1)c1ccccc1.O=P(c1ccccc1)(c1ccccc1)c1ccccc1.O=P(c1ccccc1)(c1ccccc1)c1ccccc1.[Co+2].[O-][Cl+3]([O-])([O-])O`, the growth inhibition is 13.8% (inactive).
For `CCSCCC(N)C(=O)O` (stereo not given), the growth inhibition is -19.9% (inactive) and 6.05% (inactive).
In the case of `OCC(O)C(O)CO` (stereo not given), the growth inhibition was 12.1% (inactive) and 24.6% (inactive).
Regarding `c1ccc(CCN2CCOCC2)nc1`, the growth inhibition was 4.55% (inactive).
With `COP(=O)(OC)/C(=C/c1c[nH]c2ccccc12)C(=O)O`, the growth inhibition was -20.7% (inactive).
On the same count and under the same terms, the figure for `CCC(C)C1NC(=O)C2CCCN2C(=O)C(CC2CO2)OC(=O)CCNC(=O)C(C)N(C)C(=O)C(C(C)C)N(C)C1=O` (stereo not given) is 36% (inactive); for `[C-]#[O+].[C-]#[O+].[C-]#[O+].[Ni].c1ccc([PH+](CC[PH+](c2ccccc2)c2ccccc2)CC[PH+](c2ccccc2)c2ccccc2)cc1` it is 42.6% (inactive); for `CC(=O)c1ccc([As](=O)(O)O)cc1` it is -29.1% (inactive).
Still for that read-out and setting: the figure for `COc1cccc(C=C(C#N)C#N)c1OC` is -3.8% (inactive).
Still for that read-out and setting: the figure for `CCC1C2CC3C4N(C)c5ccccc5C45CC(C2C5O)N3C1O` (stereo not given) is 13.6% (inactive) and -10.1% (inactive) and -32.2% (inactive); for `O=C1NC(=S)NC(=O)C1=Cc1cccc2cc3ccccc3cc12` it is 98.1% (active); for `COC(=O)C(CC(=O)N[N+](=O)[O-])NC(=O)C(CSC(c1ccccc1)(c1ccccc1)c1ccccc1)NC(=O)OCc1ccccc1` (stereo not given) it is -8.1% (inactive).
In the case of `O=C(O)C(O)(c1ccccc1)C1CCCCC1` (stereo not given), the growth inhibition was -30.9% (inactive) and 0.6% (inactive).
Still for that read-out and setting: to `CC(C)[N+](C)(CCC(C(=O)N(C)C)(c1ccccc1)c1ccccc1)C(C)C` belongs -16% (inactive).

The nature of a further assay: NCI Yeast Anticancer Drug Screen. Data for the mlh1 rad18 strain (AID 175). The conditions noted are these: S. cerevisiae mlh1 rad18 strain growth inhibition; at 50.0 µM; hits give high values. The essentials:
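Inhibition values reflect reduced growth of mutant yeast versus vehicle-treated controls following compound exposure; the mutations affect DNA damage repair.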
Turning to `O=C(Cc1ccccc1)Oc1ccc2c(-c3ccccc3)c(C(=O)Nc3ccc(Cl)cc3)c(=O)oc2c1`, the growth inhibition was 12.8% (inactive).
Still for that read-out and setting: to `Cc1ccc(CCl)c(C)c1` belongs -19% (inactive); to `COC1C(=[N+]=[N-])C(=O)NC(=O)N1C` (stereo not given), 20.5% (inactive); to `O=C(O)CC(=O)O.[Ti].[c-]1[c-][c-][cH-][c-]1.[c-]1[c-][c-][cH-][c-]1`, -0.95% (inactive).
Take `CCOc1ccc(Nc2nc(=O)[nH]c3ccccc23)cc1CN(CCCl)CCCl`: the growth inhibition was 22.4% (inactive).
The same measure, in the same setting: to `CCC[C@H]1CCCCN1` belongs 3.6% (inactive); to `CN(C)CCNC(=O)c1cccc(COC(=O)Nc2ccc(N(CCCl)CCCl)cc2)c1[N+](=O)[O-]`, -11.9% (inactive); to `CCOC(=O)/C=C1\Nc2ccccc2C(c2ccccc2)=NC1OC(C)=O` (stereo not given), -9% (inactive).
Turning to `O=C1NC(=O)C(CC(C(=O)C(=O)Nc2ccccc2Cl)C(=O)c2ccc3ccccc3c2)C(=O)N1` (stereo not given), the growth inhibition is -3.45% (inactive).
The same measure, in the same setting: to `NC(=O)OCCc1c2ccccc2nc2ccccc12` belongs 16.1% (inactive) and 64.5% (inactive); to `CNC(=O)Oc1ccc2c(C)cc(=O)oc2c1`, 15.3% (inactive).
Same read-out and setting: to `COc1cc2c(c(OC)c1OC)-c1ccc(O)cc1C(NC(C)=O)CC2` (stereo not given) belongs 31.2% (inactive); to `CC(CN1CCCCCC1)C(C#N)(c1ccccc1)c1ccccc1` (stereo not given), 10.3% (inactive); to `O=C1C=CC(=O)c2c(O)cccc21`, 29.2% (inactive).
Same read-out and setting: the figure for `CC(=O)C1C(c2ccccc2)C2(C)OC(=O)C(C#N)C12C` (stereo not given) is 33.2% (inactive).
`O=C(O)c1ccccc1.O=C(O)c1ccccc1.O=C(O)c1ccccc1.O=C(O)c1ccccc1.[Cu].[Cu]`: the growth inhibition is 17.1% (inactive).
With `NC(CCOCCP(=O)(O)O)C(=O)O` (stereo not given), the growth inhibition is -40.1% (inactive).
The same measure, in the same setting: the figure for `C=C(C)C1C2CC3(C)C4(CO4)C4OC4C3(O)C1C(=O)O2` (stereo not given) is -47.2% (inactive); for `COc1ccc(CCN(C)Cc2cccc(OC)c2OC)cc1OC` it is -2.1% (inactive); for `O=C(Nc1cccc(Cl)c1)OCC(Cl)(Cl)Cl` it is 99.7% (active).
Consider `CCCCC(CC)COP(OCC(CC)CCCC)OCC(CC)CCCC.[Cl][Sn][Cl]` (stereo not given), for which the growth inhibition was 21% (inactive).
Consider `CC1=C[C@H]2[C@@]3(O)[C@H](C)C[C@]4(OC(=O)C(C)C)[C@H]([C@@H]3C=C(CO)C[C@]2(O)C1=O)C4(C)C`, for which the growth inhibition is 10.8% (inactive).
On to `CCN(CCCl)CCCCCNc1c2ccccc2nc2ccc(OC)cc12`, for which the growth inhibition is 76% (active).
As to `CC12CCC3C(CCC4(O)C=CCCC34C=O)C1(O)CC(O)C2c1ccc(=O)oc1` (stereo not given), the growth inhibition was -16.2% (inactive).
The same measure, in the same setting: the figure for `CN(C)CCNC(=O)c1cc(COC(=O)N(CCCl)CCCl)ccc1[N+](=O)[O-]` is 56.8% (inactive).
Still for that read-out and setting: to `COc1ccc2c3c1OC1C(C)(O)C(O)CC4C(C2)N(C)CCC341` (stereo not given) belongs 14.1% (inactive); to `O=P(c1ccccc1)(c1ccccc1)c1ccccc1.O=P(c1ccccc1)(c1ccccc1)c1ccccc1.O=P(c1ccccc1)(c1ccccc1)c1ccccc1.O=P(c1ccccc1)(c1ccccc1)c1ccccc1.[Co+2].[O-][Cl+3]([O-])([O-])O`, 16.3% (inactive); to `CCSCCC(N)C(=O)O` (stereo not given), -13.2% (inactive) and -28.6% (inactive).
Turning to `OCC(O)C(O)CO` (stereo not given), the growth inhibition was -1.05% (inactive) and 0.1% (inactive).
On the same count and under the same terms, the figure for `c1ccc(CCN2CCOCC2)nc1` is 3.85% (inactive).
Same read-out and setting: to `COP(=O)(OC)/C(=C/c1c[nH]c2ccccc12)C(=O)O` belongs -32.2% (inactive); to `CCC(C)C1NC(=O)C2CCCN2C(=O)C(CC2CO2)OC(=O)CCNC(=O)C(C)N(C)C(=O)C(C(C)C)N(C)C1=O` (stereo not given), 28.8% (inactive); to `[C-]#[O+].[C-]#[O+].[C-]#[O+].[Ni].c1ccc([PH+](CC[PH+](c2ccccc2)c2ccccc2)CC[PH+](c2ccccc2)c2ccccc2)cc1`, 46.3% (inactive).
On the same count and under the same terms, the figure for `CC(=O)c1ccc([As](=O)(O)O)cc1` is -30.8% (inactive); for `COc1cccc(C=C(C#N)C#N)c1OC` it is 4.5% (inactive); for `CCC1C2CC3C4N(C)c5ccccc5C45CC(C2C5O)N3C1O` (stereo not given) it is -11.4% (inactive) and -41% (inactive) and -23.6% (inactive).
For `O=C1NC(=S)NC(=O)C1=Cc1cccc2cc3ccccc3cc12`, the growth inhibition is 97% (active).
With `COC(=O)C(CC(=O)N[N+](=O)[O-])NC(=O)C(CSC(c1ccccc1)(c1ccccc1)c1ccccc1)NC(=O)OCc1ccccc1` (stereo not given), the growth inhibition is 29.3% (inactive).
For the compound `O=C(O)C(O)(c1ccccc1)C1CCCCC1` (stereo not given), the growth inhibition is -1.6% (inactive) and -2.85% (inactive).
Turning to `CC(C)[N+](C)(CCC(C(=O)N(C)C)(c1ccccc1)c1ccccc1)C(C)C`, the growth inhibition is 24.4% (inactive).
